Results published in ChEMBL document CHEMBL1157539, “Thousands of chemical starting points for antimalarial lead identification” (Nature, 2010).

test system: Plasmodium falciparum; assay: GSK_TCMDC: Inhibition of Plasmodium falciparum 3D7 in whole red blood cells, using parasite LDH activity as an index of growth. Test compounds present at 2uM; format: functional

Compared with `CC(O)c1cccc(-c2ccc(Nc3ccnc4cc(-c5nccs5)ccc34)cc2)c1.Cl` (stereo not drawn), `O=C(Nc1ccc(-c2ccccc2)cc1)Nc1ccc2c(c1)CCNCC2.O=C(O)C(F)(F)F` is higher in Inhibition: 91% for the first, 97% for the second.

First: CCCC(C)NC(=O)/C=C/c1ccccc1-c1cccc(OC)c1 (stereo not drawn)
Second: CC(C)C1C(=O)N(S(C)(=O)=O)C2CCN(C(=O)c3ccc(CN4CCCCC4)c([N+](=O)[O-])c3)C12.Cl (stereo not drawn)
The Inhibition of the first is lower: 87% for the first, 100% for the second.

test system: Plasmodium falciparum; assay: GSK_TCMDC: Inhibition of Plasmodium falciparum Dd2 in whole red blood cells, using parasite LDH activity as an index of growth. Test compounds present at 2uM; format: functional

Going from `COc1ccc2ccccc2c1C=NN=c1cc(C)[nH]c2cc(C(F)(F)F)ccc12` to `COc1ccc(-c2ccc(CNCc3ccccc3)cc2)cc1S(=O)(=O)NCCN1CCCC1.O=C(O)C(F)(F)F`, the Inhibition rises from 4% to 76%.

First: COc1ccc(C(=O)N[C@@H](CC(C)C)C(=O)NC2CC[C@@H](C)N(C(=O)Nc3ccc(Cl)cc3)CC2=O)cc1OCCN1CCOCC1 (stereo partly drawn)
Second: CCc1ccccc1N1CCN(CCCC(=O)c2ccc(NC(=O)c3ccc(Cl)cc3)cc2)CC1
The Inhibition of the first is higher: 91% for the first, 4% for the second.

First: C=CCN1C(=O)CN(S(=O)(=O)c2ccc(-n3nc(C)cc3C)cc2)C1=S
Second: Cc1ccc(C2CC(=O)CC(c3ccccn3)C2[N+](=O)[O-])cc1 (stereo not drawn)
The Inhibition of the first is lower: 0% for the first, 2% for the second.

Going from `Fc1ccc2[nH]c(-c3ccc(-c4ccc(CN5CCN(CCN6CCOCC6)CC5)cc4)cc3)nc2c1.O=C(O)C(F)(F)F` to `O=C(O)C(F)(F)F.Oc1ccc(CCNc2nc(NCc3ccccc3-c3cccc(Cl)c3)nc(N3CCNCC3)n2)cc1`, the Inhibition falls from 100% to 11%.

For `O=C(Nc1ccc(Cl)c(C(F)(F)F)c1)c1ccc(C(=O)Nc2ccc(Cl)c(C(F)(F)F)c2)cc1`, the Inhibition was 27%.
